# Test results published in PubChem BioAssay (NCATS).
# Where “and” joins values, the source holds several entries; their conditions need not be identical. Identical values can stand only once. Records with an inconclusive call do not appear. Entries that show only a call come without a potency. A structure can be active in one record and inactive in another. Calls of active or inactive are those of the source. Calls follow the shape of the dose curve; as a rule, active = well fitted cell-killing curve with a large enough effect; inconclusive = small, poorly fitted or top-dose-only effect, or effect the other way; inactive = no such curve, though single readings can be large or run the other way.
# Assay: Viability qHTS for spleen associated tyrosine kinase inhibitor (SYKi) naive MV4-11 cells (AID 1963823); also: nearly all actives have a fitted effect of over 40% in size
# Details: MV4-11 AML viability, CellTiter-Glo luminescence, 72 h; series mostly up to 45 µM
# Outline: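 Luminescence from CellTiter-Glo, developed 10 min at room temperature, gave viability of MV4-11 cells never exposed to SYK inhibitor. Cells (500/well) had been incubated with compounds for 72 hr under standard culture conditions.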
# Potency is read from the fitted curve at half-maximal effect.
row,Compound,Potency
1,COc1cc2c(Oc3ccc4[nH]c(C)cc4c3F)ccnc2cc1OCC1(N)CC1,4.17 µM (active)
2,CCCCOC(=O)CC(CC(=O)OCCCC)(OC(C)=O)C(=O)OCCCC,inactive
3,COc1cc(C(=O)NC(N)=Nc2ccc(C)c(NC(=O)c3ccc(-c4ccccc4)cc3)c2)cc(OC)c1OC,14.8 µM (active)
4,CCS(=O)(=O)Nc1ccc(Oc2ccc(F)cc2F)c(-c2cn(C)c(=O)c3[nH]ccc23)c1,0.0037 µM (active)
5,CC1c2cccc(O)c2C(O)=C2C(=O)C3(O)C(O)=C(C(N)=O)C(=O)C(N(C)C)C3C(O)C21 (stereo not given),20.9 µM (active)
6,O=C(CCN1CCN(CCO)CC1)N1c2ccccc2Sc2ccc(C(F)(F)F)cc21,inactive
7,Cc1ccccc1OCC(O)CO (stereo not given),inactive
8,Fc1cccc(-n2cnc3c(NCc4nc5c(F)c(F)ccc5[nH]4)nc(N4CCOCC4)nc32)c1,0.059 µM (active)
9,COc1cc(C=O)ccc1O,inactive
10,O=[N+]([O-])c1ccc(-c2nc(-c3ccc(F)cc3)c(-c3ccncc3)[nH]2)cc1,14.8 µM (active) and 5.17 µM (active)
11,O=C(OCC1(COC(=O)c2cccnc2)CCCC(COC(=O)c2cccnc2)(COC(=O)c2cccnc2)C1O)c1cccnc1,inactive
12,CCS(=O)(=O)N1CCN(c2ccc(Nc3ncc(C(N)=O)c(NC4CC4)n3)cc2)CC1,130 nM (active) and 332 nM (active)
13,Nc1c2ccccc2nc2ccccc12,2.99 µM (active)
14,COc1ccc(CNc2nc(N(CCO)CCO)nc3c2ncn3C(C)C)cc1,4.11 µM (active)
15,CCOC(=O)c1cc(=O)c2c(OCC(COc3cccc4oc(C(=O)OCC)cc(=O)c34)OC(=O)[C@@H](N)CCCCN)cccc2o1,inactive
16,O=C(O)C[C@H](O)C[C@H](O)/C=C/c1c(C2CC2)nc2ccccc2c1-c1ccc(F)cc1,461 nM (active) and 525 nM (active)
17,COc1cccc2c1C(=O)c1c(O)c3c(c(O)c1C2=O)C[C@@](O)(/C(CO)=N/NC(=O)CCCCCN1C(=O)C=CC1=O)C[C@@H]3O[C@H]1C[C@H](N)[C@H](O)[C@H](C)O1,0.132 µM (active)
18,COC(C)(C)CCn1nc(Nc2c(C)cccc2C)c2cnc(Nc3ccc(OCCN4CCCC4)c(F)c3)nc21,731 nM (active) and 742 nM (active)
19,CCS(=O)(=O)N1CCC([C@@H](C)n2c(C)c(C(=O)NCc3c(OC)cc(C)[nH]c3=O)c3ccccc32)CC1,inactive
20,C=CC(=O)Nc1cccc(Nc2nc(Nc3ccc(Oc4ccnc(C(=O)NC)c4)cc3)ncc2F)c1,4.61 µM (active) and 2.63 µM (active)

row,Compound,Potency
1,COc1cc(C(=O)NC2CCCNC2)cc(OC)c1OC (stereo not given),inactive
2,CCCCOc1cc(C(=O)OCCN(CC)CC)ccc1N,inactive
3,O=C(O)C(S)C(S)C(=O)O (stereo not given),inactive
4,CC[C@@](C)(Nc1ccnc(-c2c[nH]c3ncccc23)n1)C(=O)NCC(F)(F)F,14.6 µM (active)
5,CC1(C)S[C@H]2[C@H](NC(=O)[C@@H](N)c3ccc(O)cc3)C(=O)N2[C@H]1C(=O)O,inactive
6,CN1CCN(C(c2ccccc2)c2ccccc2)CC1,inactive
7,CCN(CC)CCOC(=O)C1(c2ccccc2)CCCC1,inactive
8,O=C1CC(c2c[nH]c3ccc(F)cc23)C(=O)N1 (stereo not given),inactive
9,N#Cc1ccc(COC[C@H]2O[C@@H](n3c(NCc4ccc(Cl)c(Cl)c4)nc4c(N)ncnc43)[C@H](O)[C@@H]2O)cc1,4.68 µM (active)
10,COc1cccc(OCCCN)c1-c1cc(Nc2cnc(C#N)cn2)n[nH]1,14.6 nM (active) and 5.9 nM (active)
11,C/C(=N/NC(=O)c1ccncc1)C(=O)O,inactive
12,CC(=O)N1CCC[C@H]1C(=O)N[C@@H](Cc1cnc[nH]1)C(=O)N[C@@H](CO)C(=O)N[C@@H](CS)C(=O)N[C@@H](CC(N)=O)C(N)=O,inactive
13,N#Cc1cc2cc(CN3CCC(Nc4ncnc5sc(CC(F)(F)F)cc45)CC3)c(O)cc2n1Cc1cn[nH]c1,0.742 µM (active)
14,COc1ccc(S(=O)(=O)N2CCc3cccc(-c4ccncc4)c32)cc1,0.833 µM (active)
15,CCCCN1C[C@H](O)[C@@H](O)[C@H](O)[C@H]1CO,inactive
16,COc1cccc2c1C(=O)c1c(O)c3c(c(O)c1C2=O)C[C@@](O)(C(=O)CO)C[C@@H]3O[C@H]1C[C@H](N)[C@H](O)[C@H](C)O1,0.133 µM (active)
17,Cc1c(-c2ccccc2)oc2c(C(=O)OCCN3CCCCC3)cccc2c1=O,inactive
18,CCN1C(=O)N2Cc3cc(OC)cc(OC)c3[C@@H](C)C=C2C12CCN(Cc1cc(C)cc(C)c1)CC2,18.6 µM (active)
19,CN1CCC[C@@H]1c1cccnc1,inactive
20,COC(=O)[C@@H](N)Cc1ccc(O)c(O)c1,inactive

# Assay: Viability qHTS for spleen associated tyrosine kinase inhibitor (SYKi) drug resistant MV4-11 cells (AID 1963824); also: nearly all actives have a fitted effect of over 35% in size
# Details: SYKi-resistant MV4-11 viability, CellTiter-Glo, 72 h; series mostly up to 45 µM
# Outline: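 SYK-inhibitor-resistant MV4-11 AML cells were seeded at 500 per well onto compound and cultured 72 hours (37 °C, 5% CO2). CellTiter-Glo was then added, and after 10 min at room temperature, luminescence gave viability.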
row,Compound,Potency
1,COc1cc2c(Oc3ccc4[nH]c(C)cc4c3F)ccnc2cc1OCC1(N)CC1,4.17 µM (active)
2,CCCCOC(=O)CC(CC(=O)OCCCC)(OC(C)=O)C(=O)OCCCC,inactive
3,COc1cc(C(=O)NC(N)=Nc2ccc(C)c(NC(=O)c3ccc(-c4ccccc4)cc3)c2)cc(OC)c1OC,8.33 µM (active)
4,CCS(=O)(=O)Nc1ccc(Oc2ccc(F)cc2F)c(-c2cn(C)c(=O)c3[nH]ccc23)c1,0.0042 µM (active)
5,CC1c2cccc(O)c2C(O)=C2C(=O)C3(O)C(O)=C(C(N)=O)C(=O)C(N(C)C)C3C(O)C21 (stereo not given),11.8 µM (active)
6,O=C(CCN1CCN(CCO)CC1)N1c2ccccc2Sc2ccc(C(F)(F)F)cc21,inactive
7,Cc1ccccc1OCC(O)CO (stereo not given),inactive
8,Fc1cccc(-n2cnc3c(NCc4nc5c(F)c(F)ccc5[nH]4)nc(N4CCOCC4)nc32)c1,0.186 µM (active)
9,COc1cc(C=O)ccc1O,inactive
10,O=[N+]([O-])c1ccc(-c2nc(-c3ccc(F)cc3)c(-c3ccncc3)[nH]2)cc1,inactive and 9.34 µM (active) and 2.06 µM (active)
11,O=C(OCC1(COC(=O)c2cccnc2)CCCC(COC(=O)c2cccnc2)(COC(=O)c2cccnc2)C1O)c1cccnc1,inactive
12,CCS(=O)(=O)N1CCN(c2ccc(Nc3ncc(C(N)=O)c(NC4CC4)n3)cc2)CC1,184 nM (active) and 525 nM (active)
13,Nc1c2ccccc2nc2ccccc12,3.76 µM (active)
14,COc1ccc(CNc2nc(N(CCO)CCO)nc3c2ncn3C(C)C)cc1,5.8 µM (active)
15,CCOC(=O)c1cc(=O)c2c(OCC(COc3cccc4oc(C(=O)OCC)cc(=O)c34)OC(=O)[C@@H](N)CCCCN)cccc2o1,inactive
16,O=C(O)C[C@H](O)C[C@H](O)/C=C/c1c(C2CC2)nc2ccccc2c1-c1ccc(F)cc1,164 nM (active) and 235 nM (active)
17,COc1cccc2c1C(=O)c1c(O)c3c(c(O)c1C2=O)C[C@@](O)(/C(CO)=N/NC(=O)CCCCCN1C(=O)C=CC1=O)C[C@@H]3O[C@H]1C[C@H](N)[C@H](O)[C@H](C)O1,0.186 µM (active)
18,COC(C)(C)CCn1nc(Nc2c(C)cccc2C)c2cnc(Nc3ccc(OCCN4CCCC4)c(F)c3)nc21,1.03 µM (active) and 1.66 µM (active)
19,CCS(=O)(=O)N1CCC([C@@H](C)n2c(C)c(C(=O)NCc3c(OC)cc(C)[nH]c3=O)c3ccccc32)CC1,inactive
20,C=CC(=O)Nc1cccc(Nc2nc(Nc3ccc(Oc4ccnc(C(=O)NC)c4)cc3)ncc2F)c1,5.8 µM (active) and 4.17 µM (active)

row,Compound,Potency
1,COc1cc(C(=O)NC2CCCNC2)cc(OC)c1OC (stereo not given),inactive
2,CCCCOc1cc(C(=O)OCCN(CC)CC)ccc1N,inactive
3,O=C(O)C(S)C(S)C(=O)O (stereo not given),inactive
4,CC[C@@](C)(Nc1ccnc(-c2c[nH]c3ncccc23)n1)C(=O)NCC(F)(F)F,16.4 µM (active)
5,CC1(C)S[C@H]2[C@H](NC(=O)[C@@H](N)c3ccc(O)cc3)C(=O)N2[C@H]1C(=O)O,inactive
6,CN1CCN(C(c2ccccc2)c2ccccc2)CC1,inactive
7,CCN(CC)CCOC(=O)C1(c2ccccc2)CCCC1,inactive
8,O=C1CC(c2c[nH]c3ccc(F)cc23)C(=O)N1 (stereo not given),inactive
9,N#Cc1ccc(COC[C@H]2O[C@@H](n3c(NCc4ccc(Cl)c(Cl)c4)nc4c(N)ncnc43)[C@H](O)[C@@H]2O)cc1,2.52 µM (active) and 3.32 µM (active)
10,COc1cccc(OCCCN)c1-c1cc(Nc2cnc(C#N)cn2)n[nH]1,0.0116 µM (active)
11,C/C(=N/NC(=O)c1ccncc1)C(=O)O,inactive
12,CC(=O)N1CCC[C@H]1C(=O)N[C@@H](Cc1cnc[nH]1)C(=O)N[C@@H](CO)C(=O)N[C@@H](CS)C(=O)N[C@@H](CC(N)=O)C(N)=O,inactive
13,N#Cc1cc2cc(CN3CCC(Nc4ncnc5sc(CC(F)(F)F)cc45)CC3)c(O)cc2n1Cc1cn[nH]c1,1.32 µM (active)
14,COc1ccc(S(=O)(=O)N2CCc3cccc(-c4ccncc4)c32)cc1,0.833 µM (active)
15,CCCCN1C[C@H](O)[C@@H](O)[C@H](O)[C@H]1CO,inactive
16,COc1cccc2c1C(=O)c1c(O)c3c(c(O)c1C2=O)C[C@@](O)(C(=O)CO)C[C@@H]3O[C@H]1C[C@H](N)[C@H](O)[C@H](C)O1,0.299 µM (active)
17,Cc1c(-c2ccccc2)oc2c(C(=O)OCCN3CCCCC3)cccc2c1=O,inactive
18,CCN1C(=O)N2Cc3cc(OC)cc(OC)c3[C@@H](C)C=C2C12CCN(Cc1cc(C)cc(C)c1)CC2,14.8 µM (active)
19,CN1CCC[C@@H]1c1cccnc1,inactive
20,COC(=O)[C@@H](N)Cc1ccc(O)c(O)c1,inactive
